# SENP8 block-1: blocks the human protease SENP8; Q96LD8; purified SENP8, Z-RLRGG-aminoluciferin cleavage, luminescence; inhibition, % at 10 µM; 330,000 compounds, 1.2% hits; AID 2540; in the data active = inhibition above about 50%
# Target sequence (Q96LD8 whole entry, looked up): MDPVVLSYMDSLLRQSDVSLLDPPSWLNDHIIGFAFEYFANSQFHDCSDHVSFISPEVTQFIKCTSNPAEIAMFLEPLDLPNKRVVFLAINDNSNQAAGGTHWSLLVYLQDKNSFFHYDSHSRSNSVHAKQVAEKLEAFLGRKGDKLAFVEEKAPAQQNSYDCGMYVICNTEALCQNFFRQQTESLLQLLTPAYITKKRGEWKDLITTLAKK
# LGR2 antag: inhibitors of bursicon-induced Drosophila LGR2 receptor cAMP signaling. inhibition, % at 9.99 µM. AID 720647. 380,000 compounds, 0.35% hits. HEK293 LGR2, CRE-luciferase, bursicon-stimulated, 4 h;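 active = drop in luminescence signal, shown as inhibition above about 50% in the replicate tests, limit read from the data, passing the limit was not always enough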;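 note: agonist challenge used bursicon conditioned medium at about half maximal strength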
# SENP8 block-2: blocks human SENP8 cleavage of Nedd8 substrate | Q96LD8 | recombinant SENP8, Nedd8 substrate fluorescence | inhibition, % at 20 µM | 360,000 compounds, 0.64% hits | AID 602440; in the data active = inhibition mostly above about 40%, no sharp cut-off; inactive = mostly below about 27%
# SENP7 inh: SENP7 protease inhibition | Q9BQF6 | recombinant SENP7, Z-RLRGG-aminoluciferin luminescence, 40 min | inhibition, % at 5 µM | 330,000 compounds, 1.5% hits | AID 434973;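 active = inhibition above about 50% at the single test dose, limit read from the data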;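 note: plate controls were DMSO with enzyme for no effect and no enzyme buffer wells for full effect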
# Target sequence (Q9BQF6 706-1050 limits assumed): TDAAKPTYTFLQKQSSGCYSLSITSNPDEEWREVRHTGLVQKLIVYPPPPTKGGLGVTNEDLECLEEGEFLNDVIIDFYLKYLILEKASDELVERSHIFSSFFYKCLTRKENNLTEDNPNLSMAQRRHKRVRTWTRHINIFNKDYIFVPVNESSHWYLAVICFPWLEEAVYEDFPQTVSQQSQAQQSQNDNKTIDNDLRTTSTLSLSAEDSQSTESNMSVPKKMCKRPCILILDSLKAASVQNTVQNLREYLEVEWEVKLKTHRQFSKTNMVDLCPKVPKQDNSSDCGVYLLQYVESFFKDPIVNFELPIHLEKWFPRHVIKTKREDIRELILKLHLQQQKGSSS
# SENP6 inh: SENP6 protease inhibition | Q9GZR1 | Recombinant SENP6 catalytic domain, aminoluciferin luminescence | inhibition, % at 10 µM | 330,000 compounds, 1.8% hits;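 active = inhibition above about 50% at the single tested dose, limit read from the data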;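 note: plate controls were DMSO wells with enzyme for no effect and DMSO wells lacking enzyme for full effect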
# HSP90 inh: HSP90 refolding inhibition in rabbit reticulocyte lysate; luciferase refolding luminescence, 3 h; inhibition, % at 5.6 µM; 290,000 compounds, 0.91% hits;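 active = inhibition above the screen-wide mean plus 3 SD, computed separately per campaign, cut at about 16% in these data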;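 note: 0% = DMSO wells and 100% = 60 µM geldanamycin wells; inhibitors lower the luminescence because luciferase stays unfolded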
# The depositor's hits bear a star; i = inactive; x = no result given. Compounds with a hit are over-represented: about 2.3% of the library has one in this group of screens.
SMILES,SENP8 block-1,LGR2 antag,SENP8 block-2,SENP7 inh,SENP6 inh,HSP90 inh
COc1ccc2c(c1)CCc1sc(NC(=O)c3ccco3)nc1-2,4.4,x,-317.6,5.1,-5.9,-3.3
C[C@H]1CCCCO[C@H](CN(C)C(=O)c2ccncc2)[C@@H](C)CN([C@@H](C)CO)C(=O)c2cc(NC(=O)c3ccccc3)ccc2O1,x,-3.9,x,x,x,x
CCCOc1ccc(F)cc1-c1cc(C(=O)Nc2cc(OC)c(OC)c(OC)c2)[nH]n1,x,51.3*,14.3,x,x,x
Cc1ccc2c(c1)-c1c(ssc1=S)C(C)(C)N2C(=O)CSc1nncn1C,4.8,x,42.8*,-2.2,15.3,2.1
c1ccc(Nc2ccccn2)cc1,4.6,x,7.9,4.8,2.2,-6.0
Cc1nc(SCC(=O)NCc2ccccc2)c2oc3ccccc3c2n1,-7.8,x,15.0,-2.6,1.2,-3.4
C[C@H](NC(=O)N(C)C[C@H]1OCc2ccccc2-c2c(n(C)c3ccccc23)C(=O)N([C@@H](C)CO)C[C@H]1C)c1ccccc1,x,7.9,x,x,x,x
CCOc1cccc(CNc2ccc(O)cc2)c1OCc1ccc(Cl)cc1Cl,2.9,x,68.9*,8.1,0.8,5.2
COCC(=O)N1[C@@H](CO)[C@@H](c2ccccc2)C12CN(C(=O)NC1CCCCC1)C2,x,-2.7,x,x,x,x
CCCCNc1c(-c2cccc(-c3ccc(OC)cc3)c2)nc2ccc(C)cn12,-1.9,68.0*,-499.0,1.5,-12.5,x
Cc1ccc(C(=O)CCC(=O)N(C)CC(=O)Nc2ccccc2Br)cc1,-1.8,-0.1,1.1,6.5,12.4,-7.7
O=C(Nc1ccccc1)N1CC(=O)N2[C@H](CO)[C@H](c3ccc(C#CC4CCCC4)cc3)[C@@H]2C1,x,18.4,x,x,x,x
Cc1cccc(/C=C/C(=O)c2ccc([N+](=O)[O-])o2)c1,-4.5,101.2*,29.0,5.1,-11.5,x
C[C@@H]1CN([C@@H](C)CO)C(=O)c2cc(NS(=O)(=O)c3cccs3)ccc2O[C@@H]1CN(C)C(=O)Nc1ccc2c(c1)OCO2,x,-11.0,x,x,x,x
O=C1/C(=C/c2ccco2)SC(=S)N1C1CCS(=O)(=O)C1 (stereo not drawn),-9.4,55.1*,35.0,-5.9,-8.1,0.2
O=C(Nc1ccc(NC(=O)c2cccc([N+](=O)[O-])c2)cc1)c1cccc([N+](=O)[O-])c1,-20.7,-19.1,15.9,12.1,18.7,3.3
C[C@@H]1CN([C@@H](C)CO)C(=O)c2cc(C#CC(C)(C)O)cnc2O[C@H]1CN(C)Cc1cncnc1,x,-2.9,x,x,x,x
Cc1[nH][nH]c(=O)c1C(c1ccc(-c2ccc(C(=O)O)cc2)o1)c1c(C)[nH][nH]c1=O,x,14.2,5.2,x,x,3.9
c1ccc(-c2cc(-c3nc(-c4ccccn4)no3)c3ccccc3n2)cc1,1.7,x,-290.1,7.0,-0.2,2.1
Cc1ccccc1/C=N/NC(=O)c1sccc1C,95.2*,-72.0,3.0,99.1*,96.1*,3.3
CCOc1cccc(CNc2ccc(O)cc2)c1OCc1ccccc1Cl,9.0,x,30.4,55.2*,28.0,1.3
CCNC(=O)[C@@H]1[C@@H](CO)[C@@H]2Cn3c(ccc(-c4ccc(F)cc4)c3=O)[C@H]1N2Cc1ccccc1F,x,-9.1,x,x,x,x
CCOC(=O)c1c(C)[nH]c(C(=O)OCC(=O)Nc2sccc2C(N)=O)c1C,-5.5,70.7*,-17.4,-6.0,-7.5,x
O=C(N/N=C/c1ccc2c(c1)OCO2)c1ccc(Cl)cc1Cl,-3.9,-1.0,3.0,3.9,-30.1,-3.1
COc1cccc(-c2nc(-c3ccc(Br)o3)no2)c1,72.4*,-3.6,10.0,84.0*,84.8*,1.1
SMILES,SENP8 block-1,LGR2 antag,SENP8 block-2,SENP7 inh,SENP6 inh,HSP90 inh
Cc1ccc(N2Cc3ccccc3C2=S)cc1,44.3,-53.0,1.3,59.2*,54.0*,6.9
CCN1C(=O)C(=Cc2cccc(OC)c2Oc2ccc([N+](=O)[O-])cc2[N+](=O)[O-])SC1=S,94.6*,8.4,33.4,54.5*,81.4*,3.9
CCCN1C[C@H](C)[C@@H](OC)CN(C)C(=O)c2cc(NC(=O)c3cccc(OC)c3)ccc2OC[C@H]1C,x,-7.5,x,x,x,x
COC(=O)c1ccc2c(c1)C(C)(C)C(/C=C/c1ccccc1O)=[N+]2C,6.6,56.2*,-277.7,5.2,6.7,2.8
CCN1CCN(Cc2ccc(NC(=O)c3ccc(C)c(NC(=O)c4ccno4)c3)cc2C(F)(F)F)CC1,-12.4,4.1,8.1,15.1,-4.6,x
O=C(O)c1ccc(N=NNc2cccc([N+](=O)[O-])c2)cc1,95.6*,-47.2,40.2*,98.2*,94.9*,6.8
CC1=NN(c2ccc(C)cc2C)C(=O)C1C(c1ccccc1)C1C(=O)N(c2ccc(C)cc2C)N=C1C (stereo not drawn),4.8,x,91.5*,14.5,9.7,8.1
CN1CCC/C1=C/C=C1\SC(=S)NC1=O,x,16.2,82.3*,x,x,4.6
CCCNC(=O)N1C[C@H](C)[C@H](OC)CN(C)C(=O)c2ccc(NC(C)=O)cc2OC[C@H]1C,x,14.8,x,x,x,x
COc1ccc(CC(=O)Nc2cccc(-c3nnc(-c4ccc(C)cc4)o3)c2)cc1OC,-9.7,94.2*,7.2,-5.9,-8.7,-1.1
Cc1noc(C)c1NC(=O)N[C@@H]1CC[C@H](CC(=O)Nc2ccccc2)O[C@@H]1CO,x,-11.9,x,x,x,x
CCc1ccc(-c2cn3nc(-c4ccccc4)cnc3n2)cc1,-5.4,x,-404.8,-7.3,-10.5,-0.7
CCCOc1ccc(F)cc1-c1cc(C(=O)Nc2ccc(OC)nc2)[nH]n1,x,x,11.4,x,x,x
CCN(CC)c1nc(N)c(C#N)c(CC#N)c1C#N,-3.7,4.2,-113.8,-13.2,-8.2,x
Cc1ccc(N2C(=O)/C(=C\c3ccco3)SC2=S)cc1,1.4,x,48.2*,13.2,-3.6,0.7
O=[N+]([O-])c1ccc2nc(-c3ccc(Cl)cc3)n(OCc3ccccc3)c2c1,16.3,x,-1.5,59.8*,74.5*,-1.9
COc1ccc(CC(=O)Nc2cccc(-c3nnc(-c4ccccc4)o3)c2)cc1OC,x,102.6*,-3.5,x,x,3.1
N#C[C@@H]1[C@H](c2ccc(C#Cc3cccc(F)c3)cc2)[C@@H](CO)N1C(=O)C1CCC1,x,71.8*,x,x,x,x
COc1ccc(C(=O)/C=C/C(=O)N(CC(=O)NC2CCCCC2)Cc2ccccc2)c(O)c1,x,100.0*,5.0,x,x,0.5
COc1ccc(C2C(=O)N(C3CCCCC3)CC(=O)N2Cc2ccc3c(c2)OCO3)cc1 (stereo not drawn),-6.1,4.5,17.7,-1.2,100.1*,-0.3
CCc1cc2c(=O)c(-c3nc(C)cs3)coc2cc1O,37.9,-28.9,-15.9,77.2*,66.4*,-0.3
CC1(O)c2ccccc2C(=O)N1CCc1ccccc1F (stereo not drawn),-3.9,-59.0,53.2*,10.2,3.7,-1.1
COc1ccc(S(=O)(=O)Nc2ccc3c(c2)C(=O)N([C@H](C)CO)C[C@@H](C)[C@H](CN(C)Cc2ccncc2)O3)cc1,x,2.6,x,x,x,x

# Screening results from PubChem BioAssay.
